In all, about 310,000 compounds went through this assay and about 14,000 (4.5%) showed an effect of 50% or more. The effect is printed as a negative number. This excerpt belongs to a sample that is enriched for strong results.
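Further: peak tail current of the secondary pulse compared with the same well before compound.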

The assay deals with human ether-à-go-go-related gene (hERG) potassium channel (human, UniProt Q12809). Description: primary screen, population patch clamp on CHO cells stably expressing hERG; higher = less effect of the substance.
Chain of human ether-à-go-go-related gene (hERG) potassium channel (Q12809 whole entry, looked up): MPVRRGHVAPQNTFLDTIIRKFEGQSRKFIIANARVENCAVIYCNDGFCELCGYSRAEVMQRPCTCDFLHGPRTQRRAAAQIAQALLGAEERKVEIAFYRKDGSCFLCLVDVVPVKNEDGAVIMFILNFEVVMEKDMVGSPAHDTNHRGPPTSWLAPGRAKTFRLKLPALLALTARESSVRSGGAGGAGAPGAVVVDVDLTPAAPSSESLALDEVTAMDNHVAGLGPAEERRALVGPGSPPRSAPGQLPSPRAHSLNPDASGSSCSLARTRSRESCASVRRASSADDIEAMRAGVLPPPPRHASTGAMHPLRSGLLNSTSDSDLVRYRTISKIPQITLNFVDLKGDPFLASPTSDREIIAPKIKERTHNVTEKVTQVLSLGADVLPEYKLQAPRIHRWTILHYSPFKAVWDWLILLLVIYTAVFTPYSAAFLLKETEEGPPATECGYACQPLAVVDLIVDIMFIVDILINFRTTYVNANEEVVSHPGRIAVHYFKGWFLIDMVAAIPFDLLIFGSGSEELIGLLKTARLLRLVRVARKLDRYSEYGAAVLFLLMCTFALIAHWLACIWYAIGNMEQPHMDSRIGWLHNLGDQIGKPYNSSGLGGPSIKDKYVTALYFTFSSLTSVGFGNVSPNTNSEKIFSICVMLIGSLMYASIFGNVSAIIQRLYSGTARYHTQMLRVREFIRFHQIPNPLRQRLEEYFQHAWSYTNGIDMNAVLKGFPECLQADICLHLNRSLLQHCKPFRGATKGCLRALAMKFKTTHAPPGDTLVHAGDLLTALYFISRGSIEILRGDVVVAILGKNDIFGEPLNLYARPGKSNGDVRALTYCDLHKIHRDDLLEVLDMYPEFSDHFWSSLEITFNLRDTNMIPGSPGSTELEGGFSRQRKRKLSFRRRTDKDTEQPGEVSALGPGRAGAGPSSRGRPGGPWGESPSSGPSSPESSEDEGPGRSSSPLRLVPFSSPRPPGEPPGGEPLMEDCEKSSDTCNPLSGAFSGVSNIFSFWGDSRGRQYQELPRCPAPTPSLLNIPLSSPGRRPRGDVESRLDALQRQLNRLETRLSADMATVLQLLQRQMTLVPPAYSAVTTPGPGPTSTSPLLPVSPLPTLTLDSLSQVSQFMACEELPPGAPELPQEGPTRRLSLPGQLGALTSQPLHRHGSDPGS
For `O=C(NCc1cccnc1)Nc1ccc(F)cc1F`, the “hERG current change (%, negative = inhibition) at 10uM” value is -4.58%.
Under `CC(C)OCCCn1c(=N)c(S(=O)(=O)c2ccccc2)cc2c(=O)n3ccccc3nc21` stands -43.6%; under `COc1ccccc1N1CCN(S(=O)(=O)c2ccccc2F)CC1`, -23.3%.
Under `O=C(CCc1nnc2ccc(NCc3ccc(F)cc3)nn12)NC1CCCC1` stands -0.461%; under `COc1cccc(N2C(=O)CC(N3CCc4ccccc4C3)C2=O)c1` (stereo not drawn), 13.1%.
Under `COC(=O)CC(=O)Cc1nc(N)nc(Nc2ccc(C)c(C)c2)n1` stands -9.22%; under `Cc1ccccc1OCC(O)Cn1c2ccccc2c2ccccc21` (stereo not drawn), 2.67%.
For `CCOc1ccccc1CN1C2CCC1CC(c1ccc(C)cc1)C2` (stereo not drawn), the “hERG current change (%, negative = inhibition) at 10uM” value is listed as -60.9%.
Consider `O=C(CCc1ccccc1)Nc1cccc(NC(=O)CCc2ccccc2)c1`, for which the “hERG current change (%, negative = inhibition) at 10uM” value is given as -13.4%.
As to `CCOc1ccccc1C(=O)NC1CC2CCCC(C1)N2C1CC1` (stereo not drawn), the “hERG current change (%, negative = inhibition) at 10uM” value came to -19%.
On to `CCCCn1nc(C(=O)NC2=NCCS2)c2ccccc2c1=O`, for which the “hERG current change (%, negative = inhibition) at 10uM” value amounted to -16.3%.
Under `Cn1nc(C(=O)N2CCOCC2)c([N+](=O)[O-])c1C(=O)N1CCOCC1` stands -54.4%; under `O=C1CCc2cc(S(=O)(=O)N3CCC(C(=O)NCc4ccccn4)CC3)ccc2N1`, 16.9%; under `O=C(O)CN1CCN(C(c2ccccc2)c2ccccc2)CC1`, 30.4%.
Consider `COC(=O)c1ccc(C(=O)OC)c(NC(=O)CN2CCN(c3ccc(OC)cc3)CC2)c1`, for which the “hERG current change (%, negative = inhibition) at 10uM” value is 11.5%.
On to `CCCOc1ccc(C(=O)CCN2CCCCC2)cc1.Cl`, for which the “hERG current change (%, negative = inhibition) at 10uM” value is given as -31.6%.
For `COc1ccc(CCNC(=O)c2ccc(-c3ccc([N+](=O)[O-])cc3)o2)cc1OC`, the “hERG current change (%, negative = inhibition) at 10uM” value is -60.7%.
Consider `O=C(NCCCn1ccnc1)c1ccc(Cl)s1`, for which the “hERG current change (%, negative = inhibition) at 10uM” value turned out to be 5.72%.
Consider `CC1CC(C)CN(C(=O)CCCn2c(=O)c3cccn3c3cccnc32)C1` (stereo not drawn), for which the “hERG current change (%, negative = inhibition) at 10uM” value came to -11%.
The result for `O=C(CCC1CCN(Cc2ccc(Cl)cc2)CC1)NC1CC1` reads -65.9%.
The result for `COc1ccc(C(=O)/C=C/Nc2cc(C)on2)cc1` reads 3.9%.
Consider `CCCCn1c2c(c(=O)n(C)c1=O)C(CC(=O)OCC(=O)Nc1cccc(C(F)(F)F)c1)C(=O)N2` (stereo not drawn), for which the “hERG current change (%, negative = inhibition) at 10uM” value is -5.56%.
Under `COC(=O)c1cc2c(C)nn(-c3ccccc3)c2s1` stands 2.91%; under `CCc1cc2cc(C)ccc2nc1SCC(=O)N1CCN(C(=O)c2ccco2)CC1`, -53.4%.
Regarding `COc1ccc(C(=O)NNc2cc(C)nc(NNC(=O)c3ccc(OC)cc3)n2)cc1`, the “hERG current change (%, negative = inhibition) at 10uM” value is 7.94%.
The result for `CCOC(=O)C1(Cc2cccc(F)c2)CCN(CC(O)CO)CC1` (stereo not drawn) reads 14.5%.
For the molecule `C=CCN1C(=O)C2(C(C(=O)c3ccc(C)o3)=C(O)C(=O)N2CCCN2CCOCC2)c2ccccc21` (stereo not drawn), the “hERG current change (%, negative = inhibition) at 10uM” value stood at 3.04%.
`COC(=O)C1=C(C)N=C2SCCC(=O)N2C1c1cccs1` (stereo not drawn): the “hERG current change (%, negative = inhibition) at 10uM” value was found to be 10.4%.
Under `COc1ccc(NC(=S)N(Cc2ccc(Cl)cc2)Cc2ccc(C(=O)O)cc2)cc1Cl` stands -3.51%.
Under `OC(COc1ccc(Cl)cc1)CN1CCN(c2ccccn2)CC1` (stereo not drawn) stands -68%; under `CS(=O)(=O)n1nc(-c2cccnc2)nc1NCc1ccccc1`, 43.9%; under `Cc1ccc(N2CC(C(=O)OCC(=O)c3ccc[nH]3)CC2=O)cc1` (stereo not drawn), -24.2%.
The result for `CC(C)CC(C(=O)NCc1ccccn1)N1C(=O)c2ccccc2C1=O` (stereo not drawn) reads -1.75%.
For `CCOc1ccc(CNc2ccc3c(c2)ncn3C(C)(C)C)cc1`, the “hERG current change (%, negative = inhibition) at 10uM” value is listed as -58.6%.
`Cn1c(=O)c(-c2cc(Br)ccc2N)nc2ccccc21`: the “hERG current change (%, negative = inhibition) at 10uM” value is -29.3%.
Under `COc1cc(OC)c(NC(=O)CCNC(=O)Cn2cnc3ccccc3c2=O)cc1Cl` stands -0.133%; under `Cn1c(=O)c2c(ncn2CC(=O)OCc2ccccc2)n(C)c1=O`, -6.21%.
Under `O=C(CCc1ccccc1O)N/N=C/c1ccc(Sc2cccc3cccnc23)o1` stands 21.8%.
The result for `CC(C)(C)c1ccc(C(=O)N2CCN(CCNC(=O)C(=O)NCc3ccc(Cl)cc3)CC2)cc1` reads -41.1%.
Regarding `CCOc1ccc(N(C)Cc2cc(=O)oc3ccc(OCC)cc23)cc1`, the “hERG current change (%, negative = inhibition) at 10uM” value is listed as -1.17%.
The result for `CC(=O)N1N=C2/C(=C/c3ccccc3)CCCC2C1c1ccccc1` (stereo not drawn) reads -10.5%; that for `COc1ccccc1C1C(C#N)=C(N)Oc2cc(C)n(Cc3ccccn3)c(=O)c21` (stereo not drawn), -2.81%.
`COc1ccccc1NC(=O)COc1cc(Br)c(CNCCCN2CCOCC2)cc1OC`: the “hERG current change (%, negative = inhibition) at 10uM” value is listed as -54.6%.
The result for `CCN1CCN(CCC(=O)Nc2ccc(F)c(F)c2)CC1` reads -17.1%; that for `COc1ccc(CCNC(=O)CCCOc2ccc(Cl)cc2)cc1OC`, -15.3%; that for `C=CCC1(CC=C)CCCN1C(=O)C1CCC(=O)N(CCc2ccccc2)C1` (stereo not drawn), -12.5%.
Turning to `COc1cccc(C(=O)N(Cc2ccccc2)Cc2cc3cc4c(cc3[nH]c2=O)OCCO4)c1`, the “hERG current change (%, negative = inhibition) at 10uM” value is listed as -25.3%.
In the case of `CCCCc1ccc(NC(=O)OC)cc1`, the “hERG current change (%, negative = inhibition) at 10uM” value is on record as -9.08%.
In the case of `O=[N+]([O-])c1ccc(-c2cc(-c3ccc(Cl)cc3)n[nH]2)cc1`, the “hERG current change (%, negative = inhibition) at 10uM” value was -4.49%.
The result for `O=C(c1cccnc1)N1N=C(C2CCCCC2)CC1(O)C(F)(F)F` (stereo not drawn) reads -0.742%; that for `CC(C)C[C@@]12C(=O)N(c3cccc(Cl)c3)C(=O)N1[C@H](c1ccc(Cl)cc1)[C@@H]1C(=O)N(C3CCCCC3)C(=O)[C@@H]12`, 11.2%.
On to `CCO[C@H]1OC(C(=O)N2CCCCCCC2)=C[C@@H](c2ccc(C(F)(F)F)cc2)[C@@H]1CCCO`, for which the “hERG current change (%, negative = inhibition) at 10uM” value is reported as -50.5%.
Take `Cc1ccc(NC(=O)C2C3C=CC4(O3)C2C(=O)N(CCCN2CCCCC2)C4C(=O)NC2CCCCC2)cc1Cl` (stereo not drawn): the “hERG current change (%, negative = inhibition) at 10uM” value is 16.3%.
Take `CCN1C(=O)N[C@@H](c2ccccc2)[C@H](C(=O)OC)[C@H]1C`: the “hERG current change (%, negative = inhibition) at 10uM” value is recorded as -6.4%.
The result for `CCOC(=O)c1oc2ccccc2c1CN1CCCCC1.Cl` reads -55%.
Under `COc1cccc(-c2onc3ccc(C(=O)/C=C/N(C)C)cc23)c1` stands -31.4%.
Under `COc1ccc(CNc2ncnc3ccccc23)cc1` stands 21.7%.
For `O=C1CC(N2CCN(C3CC(=O)N(CCc4ccccc4)C3=O)CC2)C(=O)N1CCc1ccccc1` (stereo not drawn), the “hERG current change (%, negative = inhibition) at 10uM” value is recorded as -6.78%.
`Cc1ncoc1C(=O)NC1CC(C)(C)Cc2c1cnn2-c1ccc(F)cc1` (stereo not drawn): the “hERG current change (%, negative = inhibition) at 10uM” value was -20.7%.
The result for `Cc1ccccc1NC(=O)CSc1nc2ccccc2c2nc(CCn3cncc3C)nn12` reads -55.6%; that for `Cc1ccc2nc(SCC(=O)Nc3cc([N+](=O)[O-])ccc3F)[nH]c2c1`, -57.4%; that for `CC(C)N(CCCNC(=O)c1nn(C)c2c1CS(=O)(=O)c1ccccc1-2)Cc1ccccc1`, -34.5%.
Under `COc1ccc(-n2nc(C(=O)NCC(=O)NCCCN3CCC(C)CC3)c3ccccc3c2=O)cc1Cl` stands -74.2%.
For the molecule `CCN1C(=O)/C(=C2/C=CC=CN2C)SC1=S`, the “hERG current change (%, negative = inhibition) at 10uM” value came to -35.2%.
The result for `O=S(=O)(NCc1ccco1)c1cccc(S(=O)(=O)N2CCCCC2)c1` reads -32.2%; that for `C=CCn1c(=O)c2c(nc3n2CC(C)CN3CCc2ccccc2)n(C)c1=O` (stereo not drawn), -72%; that for `O=C(N/N=C/c1cc([N+](=O)[O-])ccc1O)C(O)(c1ccccc1)c1ccccc1`, 4.13%.
The result for `C=C(C)C1CC=C(C)/C(=N/NC(=O)COc2cccc3ccccc23)C1` (stereo not drawn) reads 10.9%.
For the molecule `O=C1C(c2ccc(F)cc2)N(C2CCCCC2)C(=O)CN1C1CCCC1` (stereo not drawn), the “hERG current change (%, negative = inhibition) at 10uM” value is reported as -34.1%.
Consider `Brc1ccc(Nc2c3c(nc4ncnn24)CCC3)cc1`, for which the “hERG current change (%, negative = inhibition) at 10uM” value worked out at -21.4%.
In the case of `O=C(O)c1cc(S(=O)(=O)N2CCCCC2)sc1Cl`, the “hERG current change (%, negative = inhibition) at 10uM” value is listed as 17%.
The result for `COc1ccc(C(=O)N2CCN(Cc3ccccn3)CC2)cc1.O=C(O)C(=O)O` reads -5.82%; that for `CCOc1ccc(NC(=O)CCN2CCN(c3ccccc3F)CC2)cc1`, -20.2%.
Under `Cn1cc(C(=O)c2ccc(Cl)cc2)cc1-c1nc2ccccc2n1C` stands -47.9%.
Under `CCOc1ccc(/C(O)=C2/C(=O)C(=O)N(CCN(CC)CC)C2c2cccs2)cc1` (stereo not drawn) stands 8.37%; under `CCC(=O)N1CCc2cc(S(=O)(=O)NC(C(=O)NCc3ccccc3)C(C)C)ccc21` (stereo not drawn), 13.2%; under `Cc1cc(-c2cc(-c3ccccc3)on2)nc(NC2CCCC2)n1`, 15.7%.
Regarding `CC1(NC(=O)Nc2ccccc2)CCS(=O)(=O)C1` (stereo not drawn), the “hERG current change (%, negative = inhibition) at 10uM” value was -53%.
As for `O=C(NC1CCS(=O)(=O)C1)/C(=C\c1ccco1)NC(=O)c1ccccc1` (stereo not drawn), the “hERG current change (%, negative = inhibition) at 10uM” value is reported as 1.36%.
Under `Cc1cccc(NC(=O)c2ccc(S(=O)(=O)N3CCC(C)CC3)cc2)n1` stands -59.2%; under `CCOc1ccc(NC(=O)Cn2nnc(C(=O)NCc3ccco3)c2N)cc1`, 15.1%.

The values are drawn from publication PMC4336329 (PLoS ONE, 2015).
